Results reported in PubChem BioAssay (NCATS).
Records with an inconclusive call do not appear. Where a call stands in place of a potency, no number is given. Active and inactive are the calls of the source. The call rests on the fitted dose curve; in most records, active means well fitted cell-killing curve with a large enough effect; inconclusive means small, poorly fitted or top-dose-only effect; inactive means flat fitted curve, though single readings scatter.

Experiment: Cell Viability - LYMP2-024 (AID 988);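 further: cells exposed to compound for 24 hr at 37 °C; nearly all actives have a fitted effect of over 60% in size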
Conditions: LYMP2-024 lymphoblastoid cell viability; series mostly up to 92.2 µM
How it was run: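 Acute toxicity is measured as concentration-dependent loss of intracellular ATP in a human lymphoblastoid line treated 24 hours at 37 C. Luciferase luminescence quantifies ATP; AC50 values come from standard Hill-equation modelling.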
Potency means the concentration at half of the fitted maximal effect.

Compound | Potency
O=C(O)/C=C\C(=O)O | inactive
Nc1ccc(O)c([N+](=O)[O-])c1 | inactive
Nc1nc2ccc([N+](=O)[O-])cc2s1 | inactive
CN(C)c1ccc(N=NS(=O)(=O)O)cc1 | inactive
CN(C)c1ccc(C(=C2C=CC(=[N+](C)C)C=C2)c2ccccc2)cc1 | 0.199 µM (active)
CCCCCCCCCCCCCCCCCC(=O)O | inactive
Nc1ccc([N+](=O)[O-])cc1O | inactive
COc1cc(CNC(=O)CCCC/C=C/C(C)C)ccc1O | inactive
c1ccc2sc(SSc3nc4ccccc4s3)nc2c1 | inactive
NCCO | inactive
COc1cc(/C=C/C(=O)CC(=O)/C=C/c2ccc(O)c(OC)c2)ccc1O | 25.1 µM (active)
CCCOC(=O)c1ccc(O)cc1 | inactive
O=C1CN(/N=C/c2ccc([N+](=O)[O-])o2)C(=O)N1 | inactive
O=c1cc(-c2ccccc2)oc2ccccc12 | inactive
N=C1N=C(N)c2cc3ccccc3cc21 | 39.8 µM (active)
Nc1ccc(O)c(C(=O)O)c1 | inactive
C#C[C@]1(O)CC[C@H]2[C@@H]3CCc4cc(O)ccc4[C@H]3CC[C@@]21C | inactive
O=C(O)c1cc(O)c(O)c(O)c1 | inactive
CC1(C)S[C@@H]2[C@H](NC(=O)[C@H](N)c3ccccc3)C(=O)N2[C@H]1C(=O)O | inactive

Experiment: Cell Viability - LYMP2-026 (AID 989);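 further: cells exposed to compound for 24 h at 37 °C; nearly all actives have a fitted effect of over 50% in size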
Conditions: LYMP2-026 lymphoblastoid cell viability, qHTS; series mostly up to 92.2 µM
How it was run: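 Concentration-dependent loss of intracellular ATP in human lymphoblastoid cells after 24 hr at 37 C, quantified by luciferase luminescence. AC50 derived from standard Hill equation.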

Compound | Potency
O=C(O)/C=C\C(=O)O | inactive
Nc1ccc(O)c([N+](=O)[O-])c1 | inactive
Nc1nc2ccc([N+](=O)[O-])cc2s1 | inactive
CN(C)c1ccc(N=NS(=O)(=O)O)cc1 | inactive
CN(C)c1ccc(C(=C2C=CC(=[N+](C)C)C=C2)c2ccccc2)cc1 | 0.316 µM (active)
CCCCCCCCCCCCCCCCCC(=O)O | inactive
Nc1ccc([N+](=O)[O-])cc1O | inactive
COc1cc(CNC(=O)CCCC/C=C/C(C)C)ccc1O | inactive
c1ccc2sc(SSc3nc4ccccc4s3)nc2c1 | inactive
NCCO | inactive
COc1cc(/C=C/C(=O)CC(=O)/C=C/c2ccc(O)c(OC)c2)ccc1O | 31.6 µM (active)
CCCOC(=O)c1ccc(O)cc1 | inactive
O=c1cc(-c2ccccc2)oc2ccccc12 | inactive
N=C1N=C(N)c2cc3ccccc3cc21 | 39.8 µM (active)
Nc1ccc(O)c(C(=O)O)c1 | inactive
C#C[C@]1(O)CC[C@H]2[C@@H]3CCc4cc(O)ccc4[C@H]3CC[C@@]21C | inactive
O=C(O)c1cc(O)c(O)c(O)c1 | inactive
CC1(C)S[C@@H]2[C@H](NC(=O)[C@H](N)c3ccccc3)C(=O)N2[C@H]1C(=O)O | inactive
